Data: PubChem BioAssay (NCI)
The panel holds about 79,000 compounds, 15% with a hit somewhere; the sample as a whole holds those more often. The source made the active and inactive calls. Rule as the data show it: active = growth inhibition above about 70%; inactive = the rest.

Experiments:
[1] = NCI Yeast Anticancer Drug Screen. Data for the rad52 strain (AID 147);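 also: 0% = growth of vehicle-treated control cultures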; settings: S. cerevisiae rad52 mutant growth inhibition, active compounds read high
Procedure, shortened: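 Measured: yeast growth inhibition. System: strain with a defined DNA damage repair alteration. Reference: vehicle-treated control cultures.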

[2] = NCI Yeast Anticancer Drug Screen. Data for the wt1 strain (AID 149);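 also: 0% = growth of vehicle-treated wt1 cultures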; settings: S. cerevisiae wt1 strain (SPY 50644) growth inhibition, active compounds read high
Procedure, shortened: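 Readout: yeast growth inhibition, normalised to vehicle controls, in the wt1 strain exposed to test compounds.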

[3] = NCI Yeast Anticancer Drug Screen. Data for the rad50EPP+ strain (AID 151);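 also: 0% = growth of vehicle-treated control cultures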; settings: S. cerevisiae rad50 mutant strain, active compounds read high
Procedure, shortened: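 One strain with a rad50 alteration (rad50EPP+) was compound-treated, its growth then compared to that of vehicle controls.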

[4] = NCI Yeast Anticancer Drug Screen. Data for the mgt1 strain (AID 153); settings: S. cerevisiae mgt1 mutant growth inhibition, active compounds read high
Procedure, shortened: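 After exposure of the mgt1 yeast mutant to compound, growth was measured and reported as inhibition compared with vehicle controls.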

[5] = NCI Yeast Anticancer Drug Screen. Data for the rad50 strain (AID 155);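 also: 0% = growth of vehicle-only cultures of the same strain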; settings: S. cerevisiae rad50 strain growth inhibition, active compounds read high
Procedure, shortened: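 Compounds were tested on a yeast strain with an engineered DNA damage repair alteration; the reported value is growth inhibition normalised to vehicle treatment.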

[6] = NCI Yeast Anticancer Drug Screen. Data for the mec2-1 strain (AID 157); settings: S. cerevisiae mec2-1 strain, active compounds read high
Procedure, shortened: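 Test agents were screened against the mec2-1 yeast strain, with defined DNA repair or cell cycle alteration. Growth was scored as inhibition against vehicle-only controls.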

[7] = NCI Yeast Anticancer Drug Screen. Data for the rad14 strain (AID 159);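 also: 0% = growth of vehicle-treated control cultures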; settings: S. cerevisiae rad14 strain growth inhibition, active compounds read high
Procedure, shortened: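 Compound-treated yeast with a defined DNA-repair lesion; growth inhibition normalised to vehicle-treated cultures.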

[8] = NCI Yeast Anticancer Drug Screen. Data for the sgs1 mgt1 strain (AID 161);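 also: 0% = growth of cultures given vehicle only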; settings: S. cerevisiae sgs1 mgt1 strain, active compounds read high
Procedure, shortened: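 Genetically altered yeast, compound exposure, growth inhibition relative to vehicle.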

[9] = NCI Yeast Anticancer Drug Screen. Data for the CLN2oe strain (AID 163);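 also: 0% = growth of vehicle-only control cultures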; settings: S. cerevisiae CLN2oe strain, active compounds read high
Procedure, shortened: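 Here, growth inhibition in a cell-cycle-altered yeast strain after compound exposure was quantified against vehicle control growth.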

[10] = NCI Yeast Anticancer Drug Screen. Data for the cln2 rad14 strain (AID 165);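 also: 0% = growth equal to vehicle treated cultures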; settings: S. cerevisiae cln2 rad14 strain, active compounds read high
Procedure, shortened: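 Growth of compound-exposed yeast (cln2 rad14 genotype) measured and expressed as inhibition relative to vehicle.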

[11] = NCI Yeast Anticancer Drug Screen. Data for the bub3 strain (AID 167); settings: S. cerevisiae bub3 mutant strain, active compounds read high
Procedure, shortened: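 Growth of a checkpoint-deficient yeast mutant is measured after compound exposure. Values represent inhibition relative to vehicle.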

[12] = NCI Yeast Anticancer Drug Screen. Data for the wt2 strain (AID 169);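 also: 0% = growth of vehicle-treated yeast cultures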; settings: S. cerevisiae wt2 strain growth inhibition, active compounds read high
Procedure, shortened: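 Genetically defined yeast strains from a DNA-repair/cell-cycle panel were used. Compound-exposed yeast growth was measured, and the inhibition was calculated relative to vehicle treatment.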

[13] = NCI Yeast Anticancer Drug Screen. Data for the mlh1 strain (AID 171);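 also: 0% = growth of vehicle-treated control cultures of the same strain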; settings: S. cerevisiae mlh1 strain growth inhibition, active compounds read high
Procedure, shortened: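 Here the genetically defined yeast mutant is grown with each compound, and the extent to which its growth falls below that of vehicle-exposed cells is reported.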

[14] = NCI Yeast Anticancer Drug Screen. Data for the sgs1 strain (AID 173);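 also: 0% = growth of vehicle-only control cultures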; settings: S. cerevisiae sgs1 mutant, active compounds read high
Procedure, shortened: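 Relative growth inhibition, referenced to vehicle, was determined in a yeast strain with a defined alteration affecting DNA damage repair or cell cycle control after compound exposure.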

[15] = NCI Yeast Anticancer Drug Screen. Data for the mlh1 rad18 strain (AID 175); settings: S. cerevisiae mlh1 rad18 strain growth inhibition, active compounds read high
Procedure, shortened: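 In this whole-cell yeast screen, a strain with altered DNA damage repair is challenged with compound, and its growth is measured against matched vehicle-treated controls.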

[16] = NCI Yeast Anticancer Drug Screen. Data for the rad18 strain (AID 177); settings: S. cerevisiae rad18 mutant growth inhibition, active compounds read high
Procedure, shortened: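 Screen uses a yeast strain with a defined lesion in DNA damage repair; compound effect is read as loss of growth compared to untreated vehicle cultures.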

[17] = at 5.0 µM (retest, dose inferred, filed as 0.5)
[18] = at 50.0 µM (retest, dose inferred, filed as 5.0)

Measured: growth inhibition

CCCC/C=C/C(CC)(C(=O)OCC)C(=O)OCC
inactive: [1]; at 1.2 µM -1% | [1]; at 3.7 µM -2% | [1]; at 11.0 µM -4% | [1]; at 33.0 µM -1% | [1]; at 100.0 µM -2% | [2]; at 1.2 µM -2% | [2]; at 3.7 µM -3% | [2]; at 11.0 µM -5% | [2]; at 33.0 µM -7% | [2]; at 100.0 µM -9% | [3]; at 1.2 µM -2% | [3]; at 3.7 µM 1% | [3]; at 11.0 µM -2% | [3]; at 33.0 µM 3% | [3]; at 100.0 µM 39% | [4]; at 1.2 µM -3% | [4]; at 3.7 µM -1% | [4]; at 11.0 µM -2% | [4]; at 33.0 µM -5% | [4]; at 100.0 µM -3% | [5]; at 1.2 µM -2% | [5]; at 3.7 µM -4% | [5]; [17] -9% | [5]; at 11.0 µM -3% | [5]; at 33.0 µM -3% | [5]; [18] -11% | [5]; at 50.0 µM 3.6% | [5]; at 100.0 µM -6% | [6]; at 1.2 µM 0% | [6]; at 3.7 µM -1% | [6]; [17] 5% | [6]; at 11.0 µM -2% | [6]; at 33.0 µM -1% | [6]; [18] 43% | [6]; at 50.0 µM -11.7% | [6]; at 100.0 µM -1% | [7]; at 1.2 µM -2% | [7]; at 3.7 µM -5% | [7]; at 11.0 µM -2% | [7]; at 33.0 µM -1% | [7]; at 100.0 µM 1% | [8]; [17] -3% | [8]; [18] 33% | [8]; at 50.0 µM 10.6% | [9]; at 1.2 µM -4% | [9]; at 3.7 µM 0% | [9]; at 11.0 µM -6% | [9]; at 33.0 µM -7% | [9]; at 100.0 µM -3% | [10]; [17] 6% | [10]; [18] 24% | [10]; at 50.0 µM 16.6% | [11]; at 1.2 µM 0% | [11]; at 3.7 µM -1% | [11]; [17] 11% | [11]; at 11.0 µM 1% | [11]; at 33.0 µM 6% | [11]; [18] 52% | [11]; at 50.0 µM 24.1% | [11]; at 100.0 µM 11% | [12]; at 1.2 µM -3% | [12]; at 3.7 µM -4% | [12]; at 11.0 µM -5% | [12]; at 33.0 µM -5% | [12]; at 100.0 µM -5% | [13]; at 1.2 µM -3% | [13]; at 3.7 µM -6% | [13]; at 11.0 µM -5% | [13]; at 33.0 µM -2% | [13]; at 100.0 µM 5% | [14]; at 1.2 µM -2% | [14]; at 3.7 µM 1% | [14]; at 11.0 µM 0% | [14]; at 33.0 µM 0% | [14]; at 100.0 µM 5% | [15]; [17] 7% | [15]; [18] 36% | [15]; at 50.0 µM -8.65% | [16]; at 1.2 µM -1% | [16]; at 3.7 µM 3% | [16]; at 11.0 µM 4% | [16]; at 33.0 µM 3% | [16]; at 100.0 µM 7%

Cc1nc(-c2ccccc2)c(-c2ccccc2)s1
inactive: [1]; at 1.2 µM 23% | [1]; at 3.7 µM 0% | [1]; at 11.0 µM 17% | [1]; at 33.0 µM 68% | [2]; at 1.2 µM -12% | [2]; at 3.7 µM 9% | [2]; at 11.0 µM 9% | [2]; at 33.0 µM 59% | [3]; at 1.2 µM -24% | [3]; at 3.7 µM 4% | [3]; at 11.0 µM 29% | [3]; at 33.0 µM 50% | [3]; at 100.0 µM 65% | [4]; at 1.2 µM 24% | [4]; at 3.7 µM 8% | [4]; at 11.0 µM 44% | [5]; at 1.2 µM -29% | [5]; at 3.7 µM -24% | [5]; at 11.0 µM -19% | [6]; at 1.2 µM 3% | [6]; at 3.7 µM 26% | [6]; at 11.0 µM 24% | [6]; at 33.0 µM 67% | [7]; at 1.2 µM 9% | [7]; at 3.7 µM 10% | [7]; at 11.0 µM 7% | [8]; [17] -6% | [9]; at 1.2 µM -2% | [9]; at 3.7 µM -17% | [9]; at 11.0 µM 1% | [9]; at 33.0 µM 39% | [10]; at 50.0 µM 66.1% | [11]; at 1.2 µM 6% | [11]; at 3.7 µM 2% | [11]; [17] 8% | [11]; at 11.0 µM 22% | [12]; at 1.2 µM -38% | [12]; at 3.7 µM -16% | [12]; at 11.0 µM -20% | [13]; at 1.2 µM 29% | [13]; at 3.7 µM 16% | [13]; at 11.0 µM 41% | [14]; at 1.2 µM -11% | [14]; at 3.7 µM -1% | [14]; at 11.0 µM 6% | [16]; at 1.2 µM -10% | [16]; at 3.7 µM 8% | [16]; at 11.0 µM 6% | [16]; at 33.0 µM 67%
active: [1]; at 100.0 µM 98% | [2]; at 100.0 µM 98% | [4]; at 33.0 µM 95% | [4]; at 100.0 µM 99% | [5]; [17] 98% | [5]; at 33.0 µM 77% | [5]; [18] 100% | [5]; at 50.0 µM 84.4% | [5]; at 100.0 µM 97% | [6]; [17] 96% | [6]; [18] 100% | [6]; at 50.0 µM 84.5% | [6]; at 100.0 µM 97% | [7]; at 33.0 µM 84% | [7]; at 100.0 µM 97% | [8]; [18] 100% | [8]; at 50.0 µM 88.4% | [9]; at 100.0 µM 96% | [10]; [17] 71% | [10]; [18] 101% | [11]; at 33.0 µM 78% | [11]; [18] 101% | [11]; at 50.0 µM 84.5% | [11]; at 100.0 µM 98% | [12]; at 33.0 µM 81% | [12]; at 100.0 µM 97% | [13]; at 33.0 µM 87% | [13]; at 100.0 µM 97% | [14]; at 33.0 µM 86% | [14]; at 100.0 µM 98% | [15]; [17] 100% | [15]; [18] 100% | [15]; at 50.0 µM 86.5% | [16]; at 100.0 µM 94%
